The results in this text go back to PubChem BioAssay (NCI).

Compounds without any hit were thinned out: in the full panel of roughly 79,000, 15% have a hit. Active and inactive are the calls of the source. Rule as the data show it: active = growth inhibition above about 70%; inactive = the rest.

The first experiment is described as follows: NCI Yeast Anticancer Drug Screen. Data for the wt1 strain (AID 149).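 Also: 0% = growth of vehicle-treated wt1 cultures.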 The conditions noted are these: S. cerevisiae wt1 strain (SPY 50644) growth inhibition; at 100.0 µM; active compounds read high. A digest of the protocol:
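Compounds are added to wt1 yeast cultures. Growth is then measured. Inhibition is expressed relative to vehicle-treated controls.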
For `COc1ccc2nc(N/N=C/c3sccc3C)cc(C)c2c1`, the growth inhibition was 95% (active).

For `O=C(O)/C=C\C(=O)NNc1ccc(Br)cc1`, the growth inhibition was 99% (active).

For `CCN(CC)CCSc1c2ccccc2nc2cc(NCC(=O)Nc3ccccc3-c3ccccc3NC(=O)CNc3ccc4c(SCCN(CC)CC)c5ccccc5nc4c3)ccc12`, the growth inhibition is 96% (active).

For `COc1ccc(C(=O)NCCN(C)C)c2nc3ccccc3cc12`, the growth inhibition is 39% (inactive).

Regarding `O=c1[nH]c(=O)n(CCCO)cc1F`, the growth inhibition is -4% (inactive).

On to `CCCC(=O)OC(OC(=O)CCC)c1ccc([N+](=O)[O-])o1`, for which the growth inhibition was 11% (inactive).

For the molecule `O=C(/C(=C/c1ccccc1)CBr)c1ccccc1`, the growth inhibition is 99% (active).

As to `O=C(Cc1ccccc1F)NC1=C(Cl)C(=O)c2ccccc2C1=O`, the growth inhibition was 17% (inactive).

Consider `Cc1cccc(N2CCN(C(=O)/C(=C/c3ccccc3)NC(=O)c3ccccc3)CC2)c1`, for which the growth inhibition is 31% (inactive).

On to `Cc1ccc2nc(N/N=C/c3ccc(C)s3)cc(C)c2c1`, for which the growth inhibition is 94% (active).

Consider `COc1ccc2cc(CN3CCC(C4CCN(Cc5ccc6cc(OC)ccc6c5)CC4)CC3)ccc2c1`, for which the growth inhibition is 98% (active).

On to `CC[C@@]1(OC(=O)CN(C)C)C(=O)OCc2c1cc1n(c2=O)Cc2cc3ccccc3nc2-1`, for which the growth inhibition was 93% (active).

The nature of the next experiment: NCI Yeast Anticancer Drug Screen. Data for the rad50EPP+ strain (AID 151).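 Also: 0% = growth of vehicle-treated control cultures.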 As to conditions: S. cerevisiae rad50 mutant strain, at 1.2 µM, active compounds read high. A digest of the protocol:
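In this screen, rad50EPP+ yeast were exposed to compounds. Growth inhibition was scored against vehicle-treated controls.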
`CNC(=O)OCc1c(COC(=O)NC)c(C)n(-c2ccc(Cl)c(Cl)c2)c1C`: the growth inhibition is -23% (inactive).

`S=c1[nH]nc(Cc2ccccc2)c(=S)[nH]1`: the growth inhibition was -22% (inactive).

In the case of `COc1ccc2nc3cccc([N+](=O)[O-])c3c(NCCCO)c2c1`, the growth inhibition was 9% (inactive).

As for `Cc1ccc(N(C=O)c2c([N+](=O)[O-])cc([N+](=O)[O-])c3c2=[N+]([O-])CN=3)cc1`, the growth inhibition is 35% (inactive).

Turning to `COc1ccc(C(=O)OCCc2ccccc2)cc1`, the growth inhibition was 10% (inactive).

For `NCC(O)CSCc1ccc(Cl)cc1` (stereo unspecified), the growth inhibition was -3% (inactive).

Take `COc1ccc(/C(=N/O)c2ccccc2C2=Nc3ccccc3C(NCc3ccccc3)O2)cc1C` (stereo unspecified): the growth inhibition was 3% (inactive).

In the case of `c1cc(Nc2ccc3c(c2)OCO3)c2cc(C3CCCCC3)ccc2n1`, the growth inhibition was 1% (inactive).

`COc1cc(NCCCCCNC(C)C)c2ncccc2c1Cl`: the growth inhibition is 1% (inactive).

For `CC(=O)O/N=C/c1c2ccccc2cc2ccccc12`, the growth inhibition is 14% (inactive).

Take `CCCCCCC(CCl)c1sc(-c2csc(CCNC(=O)OC(C)(C)C)n2)nc1C(=O)OC` (stereo unspecified): the growth inhibition was -1% (inactive).

In the case of `CCOC(=O)C1=C(C)NC(C)=C(C(=O)OCC)C1c1cccc([N+](=O)[O-])c1`, the growth inhibition was -54% (inactive).

In the case of `Cc1ccc2c(/C=C/c3ccc(N(C)C)cc3)ccnc2c1C`, the growth inhibition is -22% (inactive).

For the molecule `O=C1C(Br)=CC(Br)(Br)C=C1Br`, the growth inhibition is 24% (inactive).
